A selection: hits, their analogues and other compounds. The true share with any hit is near 1.5%.
BCLXL inh: inhibitors of human Bcl-xL, primary screen, biochemical, fluorescence polarization, HTS; Bcl-2-like protein 1 (Homo sapiens), Q07817; GST-Bcl-xL / FITC-Bim BH3 peptide fluorescence polarization; inhibition, % at 10.9 µM; 320,000 tested, 0.7% active; AID 2129, 2009;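 active means inhibition above the mean of all tested compounds plus 3 SD, cutoff set per campaign, cut at about 30% in these data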;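 further: 0% = DMSO wells and 100% = unlabeled Bim-BH3 peptide competitor; inhibitors lower millipolarization by displacing the labeled peptide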
MCL1-BIM inh: inhibitors of MCL1 binding to BIM-BH3, primary screen, biochemical, fluorescence polarization | Induced myeloid leukemia cell differentiation protein Mcl-1 (Homo sapiens), Q07820 | GST-MCL1 / FITC-Bim-BH3 fluorescence polarization | inhibition, % at 10.9 µM | 320,000 tested, 0.68% active | AID 2057, 2009;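 active means inhibition above the mean inhibition of all tested compounds plus 3 SD, set per campaign, cut at about 40% in these data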;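 further: 0% = DMSO wells and 100% = unlabeled Bim-BH3 peptide control; higher means more loss of mP so more displacement of Bim peptide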
Target sequence (Q07820 whole entry, looked up): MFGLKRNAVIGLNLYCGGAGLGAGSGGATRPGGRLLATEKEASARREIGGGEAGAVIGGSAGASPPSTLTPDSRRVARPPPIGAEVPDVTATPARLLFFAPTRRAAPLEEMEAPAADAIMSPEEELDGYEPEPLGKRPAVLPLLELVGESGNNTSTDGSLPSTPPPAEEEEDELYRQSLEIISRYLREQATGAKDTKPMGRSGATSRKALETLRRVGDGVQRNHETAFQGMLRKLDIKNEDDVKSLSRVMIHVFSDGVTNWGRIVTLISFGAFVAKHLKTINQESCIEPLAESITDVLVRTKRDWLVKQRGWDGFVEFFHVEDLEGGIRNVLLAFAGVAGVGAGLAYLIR
GLD-1 TGE inh: GLD-1/TGE RNA complex disruptors, primary screen, biochemical, fluorescence polarization; purified GLD-1 + fluorescein TGE RNA; Female germline-specific tumor suppressor gld-1 (Caenorhabditis elegans), Q17339; inhibition, % at 5.96 µM; 320,000 tested, 0.44% active; AID 2280, 2010;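 active means percent inhibition above a per-plate cutoff, the plate mean of test compounds plus 3 SD, cut at about 30% in these data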;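 further: 0% = DMSO wells with GLD-1 and probe and 100% = wells lacking GLD-1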
MEX-5 binding: MEX-5 zinc finger RNA-binding disruptors – biochemical, C. elegans, fluorescence polarization, MLPCN library, primary screen; Zinc finger protein mex-5 (Caenorhabditis elegans), Q9XUB2; MEX-5/FITC-TCR2 RNA binding; hits give low values; activity score (negative = inhibition of binding), % at 10 µM; 300,000 tested, 0.38% active;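 active means inhibition past about -25% in most replicates, and total fluorescence under double the plate's negative control median, limit read from the data; inconclusive means replicates evenly split on the limit, or fluorescence at least double controls; inactive means too little inhibition in most replicates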;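 further: 0% = DMSO and -100% = 5 µM competing unlabeled TCR2 RNA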
EBV gp42 inh: Epstein-Barr virus gp42 inhibitors, primary screen, biochemical, uHTS, fluorescence polarization. Glycoprotein 42 (Epstein-Barr virus (strain AG876)), Q1HVG2. Fluorescence polarization binding assay, mP read-out. inhibition, % (tested at 21.74 µM). 220,000 tested, 0.42% active. AID 1085, 2008; in the data active means inhibition above about 50%
Target sequence (Q1HVG2 whole entry, looked up): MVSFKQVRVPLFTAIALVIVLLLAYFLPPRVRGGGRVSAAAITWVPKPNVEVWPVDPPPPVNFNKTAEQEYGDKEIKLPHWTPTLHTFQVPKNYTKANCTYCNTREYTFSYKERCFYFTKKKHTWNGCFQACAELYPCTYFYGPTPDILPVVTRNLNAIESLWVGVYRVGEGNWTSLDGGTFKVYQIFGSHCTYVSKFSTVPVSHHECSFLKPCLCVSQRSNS
eLon inh: inhibitors of E. coli Lon protease, primary screen, biochemical, fluorescence polarization; inhibition, % at 7.94 µM; AID 602123, 2011; purified E. coli Lon protease; 360,000 tested, 0.42% active; P0A9M0; in the data active means inhibition above about 13%, passing the limit was not always enough;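 further: 0% = enzyme with probe and DMSO and 100% = no enzyme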
Bcl-xL conf: Bcl-xL inhibitors blocking Bim BH3 binding, confirmation, counter-screen for MCL1 inhibitor project, biochemical, fluorescence polarization; shares compounds with MCL1-BIM inh; GST-Bcl-xL / FITC-Bim BH3 peptide FP binding; inhibition, % at 10.9 µM; 1,700 tested, 54% active;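 active means inhibition above a cutoff equal to the mean inhibition of all tested compounds plus 3 SD, cut at about 30% in these data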;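 further: 0% = DMSO wells and 100% = unlabeled Bim BH3 control peptide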
MCL1 inh confirm: inhibitors of MCL1 binding to BIM-BH3, confirmation, biochemical, fluorescence polarization, triplicate. shares compounds with MCL1-BIM inh. GST-MCL1 / FITC-Bim-BH3 fluorescence polarization. inhibition, % at 10.9 µM. 1,700 tested, 61% active;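 active means inhibition above the average of all tested compounds plus 3 SD, cut at about 40% in these data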;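 further: 0% = DMSO wells and 100% = unlabeled Bim-BH3 control peptide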
GLD-1 TGE cf: GLD-1/TGE RNA binding inhibitors, retest, confirmation, biochemical, fluorescence polarization, triplicate. GLD-1/FL-TGE RNA fluorescence polarization. inhibition, % at 5.96 µM. 550 tested, 10% active. AID 2459, 2010. shares compounds with GLD-1 TGE inh;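 active means average inhibition across triplicates above the hit cutoff set in the primary screen, cut at about 32% in these data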;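 further: 0% = GLD-1 with RNA probe and DMSO and 100% = wells lacking GLD-1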
E coli Lon conf: E. coli Lon protease inhibitor retest, confirmation, biochemical, fluorescence polarization; shares compounds with eLon inh; purified E. coli Lon; inhibition, % at 7.94 µM; 1,400 tested, 31% active; in the data active means inhibition above about 16%;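 further: 0% = enzyme with probe and DMSO and 100% = no enzyme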
Active calls of the source: *; ? = inconclusive; . = no result given; + = active, no number.

SMILES	BCLXL inh	MCL1-BIM inh	GLD-1 TGE inh	MEX-5 binding	EBV gp42 inh	eLon inh	Bcl-xL conf	MCL1 inh confirm	E coli Lon conf	others
CN1CC=C2C(C#N)=C(N)C(C#N)(C#N)[C@H](c3ccoc3)[C@H]2C1	146*	175*	99*	-66*	62*	130*	111*	+	109*
CN(CC(=O)O)c1ccc(C(F)(F)F)cc1[N+](=O)[O-]	.	.	.	0	-11	6	.	.	.
COc1cccc2c1C(=O)c1c(O)c3c(c(O)c1C2=O)C[C@](O)(C(C)=O)C[C@H]3O[C@@H]1C[C@@H](N)[C@@H](O)[C@@H](C)O1	+	+	+	?	.	+	+	+	+
CCOC(=O)c1ccccc1NC(=S)N1CCCCC1	-1	11	-2	.	-3	4	.	.	.
CCNc1ccc2noc3c2c1C(=O)c1ccccc1-3	175*	+	192*	?	56*	+	184*	+	183*
Cc1ccc(C2C3CN(C(C)C)CC=C3C(C#N)=C(N)C2(C#N)C#N)cc1 (centres undefined)	109*	116*	109*	-28*	89*	36*	59*	104*	48*
Cc1ccccc1Nc1nc(N)nc(COC(=O)/C=C/c2ccco2)n1	4	-2	4	0	-32	8	.	.	.
Cc1oc2cc(O)ccc2c(=O)c1-c1nncn1-c1ccccc1	113*	109*	113*	?	108*	34*	119*	139*	51*
N#C/C(=C\c1ccc[nH]1)C(=O)Nc1ccccc1F	.	.	.	.	.	7	.	.	.
Cc1ccc(N2C(=O)CS(=O)C(c3ccccc3)C2=O)cc1C (centres undefined)	12	15	12	5	-12	17	.	.	.
N#CC(C#N)=C1C=CC=CN1/C(=C\c1ccccc1)C(=O)c1cccs1	29	42*	6	0	-7	25*	37*	65*	9
CCSC1=N/C(=C\c2ccc(-c3ccccc3[N+](=O)[O-])o2)C(=O)S1	74*	90*	48*	-7	29	37*	120*	141*	-7
O=C(c1ccco1)[C@@H]1[C@@H]2C(=O)N(c3ccccc3)C(=O)[C@@H]2C2c3ccccc3C=CN21 (some centres undefined)	79*	79*	69*	-30*	.	24*	60*	77*	33*
CCSc1nnc(COc2ccccc2)n1CC	-10	-3	-4	-2	-5	3	.	.	.
O=C(NNC(=O)c1c(F)cccc1F)c1ccccc1-n1cccc1	6	-3	8	1	3	-2	.	.	.
N#C/C(=C/c1ccc(-c2ccc(S(N)(=O)=O)cc2)o1)C(=O)Nc1ccccc1	1	6	-1	-10	-139	-12	.	.	.
O=c1oc2c3c4c(cc2s1)CCCN4CCC3	130*	165*	76*	-32*	35	46*	99*	120*	45*
O=C(NC12CC3CC(CC(C3)C1)C2)c1cnccn1	42*	53*	34*	-2	14	15*	29	40*	-22	GLD-1 TGE cf=-10
CCN(C(=O)CSc1nnc2nc(C)cc(C)n12)c1ccccc1	5	5	-6	0	-6	8	.	.	.
CN1OC[C@@H]2CN(C(=O)C(C)(C)C)[C@H](c3cccc(Oc4ccccc4)c3)C[C@@H]21	.	.	.	.	.	0	.	.	.
CCOc1ccc(Oc2c(/C=N/NC(=O)C3CC3)c(C)nn2-c2ccccc2)cc1	0	-3	4	-1	5	6	.	.	.
CCCCc1c(C)nc2ccc(C(=O)OCC)cc2c1Cl	1	3	1	-2	5	-5	.	.	.
CN1C=CC2=C(C#N)C(N)C(C#N)(C#N)C(c3ccccc3)C2C1 (centres undefined)	90*	90*	46*	?	63*	17*	40*	56*	-31
COc1ccc(NS(=O)(=O)c2ccc(Cl)s2)cn1	72*	78*	50*	-17	57*	19*	72*	94*	35*	GLD-1 TGE cf=54*
CN(C)c1ccc2nc3c(=O)[nH]c(=O)nc-3n(CC(O)C(O)C(O)CO)c2c1 (centres undefined)	190*	+	163*	?	.	165*	150*	174*	82*
SMILES	BCLXL inh	MCL1-BIM inh	GLD-1 TGE inh	MEX-5 binding	EBV gp42 inh	eLon inh	Bcl-xL conf	MCL1 inh confirm	E coli Lon conf	others
Cc1cc(C(=O)COc2cccc3cccnc23)c(C)n1C	147*	177*	151*	-3	11	71*	14	8	2
O=C(c1ccccc1)[C@@H]1[C@@H]2C(=O)N(c3ccc(F)cc3)C(=O)[C@@H]2C2CCCN21 (some centres undefined)	64*	62*	37*	?	4	23*	58*	62*	29*	GLD-1 TGE cf=0
CN1c2ccccc2N(C)C1(C)c1ccccc1	69*	65*	48*	-7	3	38*	74*	101*	3	GLD-1 TGE cf=9
CCOc1ccc2noc3c2c1C(=O)c1ccccc1-3	152*	174*	171*	?	-71	+	146*	171*	+
CCN1C(=O)/C(=C/c2cnn(CC)c2C)SC1=S	-5	-9	-11	-4	-8	-3	.	.	.
CC(OC(=O)c1cc(S(=O)(=O)N(C)c2ccccc2)ccc1Cl)C(=O)Nc1ccc2c(c1)OCCO2 (centres undefined)	-1	4	5	0	-8	3	.	.	.
